From PubChem BioAssay
The list is not random: actives were taken first. Their share in the collection is about 13%.
USP17 block – inhibitors of human USP17 deubiquitinase | Ubiquitin carboxyl-terminal hydrolase 17-like protein 5 (Homo sapiens), A8MUK1 | purified USP17, Ub-rhodamine cleavage fluorescence, 3 h | inhibition, % at 50 µM | 47,000 tested, 6.5% active
USP8 inh – inhibitors of human USP8 deubiquitinase | purified USP8, Ub-rhodamine cleavage fluorescence, 30 min | Ubiquitin carboxyl-terminal hydrolase 8 (Homo sapiens), P40818 | AID 1645853, 2021 | 47,000 tested, 4.2% active | inhibition, % at 20 µM
USP10 inh – inhibitors of human USP10 deubiquitinase; Ubiquitin carboxyl-terminal hydrolase 10 (Homo sapiens), Q14694; purified USP10, Ub-rhodamine fluorescence, 60 min; inhibition, % at 20 µM; 47,000 tested, 1.1% active; AID 1645856, 2021
USP30 block – inhibitors of human USP30 deubiquitinase; inhibition, % at 25 µM; Ubiquitin carboxyl-terminal hydrolase 30 (Homo sapiens), Q70CQ3; 47,000 tested, 5.3% active; purified USP30, Ub-rhodamine cleavage fluorescence
Target sequence (Q70CQ3 whole entry, looked up): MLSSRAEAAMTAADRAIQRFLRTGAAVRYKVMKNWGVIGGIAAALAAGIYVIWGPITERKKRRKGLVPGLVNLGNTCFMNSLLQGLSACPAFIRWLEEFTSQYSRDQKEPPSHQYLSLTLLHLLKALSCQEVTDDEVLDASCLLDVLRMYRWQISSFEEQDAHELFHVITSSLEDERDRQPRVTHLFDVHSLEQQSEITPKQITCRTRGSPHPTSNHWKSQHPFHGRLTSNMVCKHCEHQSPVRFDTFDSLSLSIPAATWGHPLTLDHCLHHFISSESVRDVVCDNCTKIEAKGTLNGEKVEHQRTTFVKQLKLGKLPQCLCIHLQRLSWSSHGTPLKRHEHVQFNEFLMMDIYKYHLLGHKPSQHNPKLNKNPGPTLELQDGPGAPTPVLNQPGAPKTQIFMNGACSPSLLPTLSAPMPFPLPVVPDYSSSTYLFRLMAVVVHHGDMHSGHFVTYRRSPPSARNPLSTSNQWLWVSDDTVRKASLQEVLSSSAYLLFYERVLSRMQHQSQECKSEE
USP28 block – inhibitors of human USP28 deubiquitinase. inhibition, % at 25 µM. purified USP28, Ub-rhodamine cleavage fluorescence, 30 min. AID 1645857, 2021. Ubiquitin carboxyl-terminal hydrolase 28 (Homo sapiens), Q96RU2. 47,000 tested, 3% active
An asterisk follows results filed as active. No stated cut-off is given here; in the data, active means inhibition above about 30%; inactive means the rest.

`CC1CSc2ccc(S(=O)(=O)N3CCOCC3)cc2NC1=O` (stereo not drawn) gave USP17 block 0, USP8 inh -4, USP10 inh 0, USP30 block -4 and USP28 block -1.
Cc1ccc(N(C)S(=O)(=O)c2cccc(C(=O)OCC(=O)c3ccc(-c4ccccc4)cc3)c2)cc1 was read as USP17 block -11, USP8 inh -20, USP10 inh -5, USP30 block -189 and USP28 block -58.
For COc1ccc(Cl)cc1-n1nnc(C(=O)Nc2ccc(C)cc2C)c1C the results were USP17 block 31*, USP8 inh 19, USP10 inh 4, USP30 block 13 and USP28 block 24.
N#Cc1cccc(NC(=O)C(Cc2c[nH]c3ccccc23)NC(=O)c2cccs2)c1 (stereo not drawn) was read as USP17 block 22, USP8 inh 12, USP10 inh 3, USP30 block 33* and USP28 block 19.
`O=C(COC(=O)C1CCCN1C(=O)C12CC3CC(CC(C3)C1)C2)c1ccc(Cl)cc1` (stereo not drawn) gave USP17 block 8, USP8 inh 0, USP10 inh 13, USP30 block 51* and USP28 block 7.
`c1ccc2c(N3CCCC3)nnc(-c3nc(C4CC4)no3)c2c1` gave USP17 block -2, USP8 inh -1, USP10 inh 4, USP30 block 13 and USP28 block 28.
`Cc1nc(-c2noc3ccc(C(=O)NCCN4CCOCC4)cc23)cs1` gave USP17 block 20, USP8 inh 26, USP10 inh 0, USP30 block 21 and USP28 block 19.
Cc1ccc(-c2nn(-c3ccccc3)c3c2cnc2ccccc23)cc1 was read as USP17 block 1, USP8 inh 6, USP10 inh -1, USP30 block -18 and USP28 block -6.
`CC(C)c1cc(C(=O)N2C[C@@H]3CC[C@H](Oc4ccccc4)[C@@H]3C2)on1` gave USP17 block 3, USP8 inh -2, USP10 inh 5, USP30 block 18 and USP28 block 0.
For COC[C@@H]1C[C@@]1(CN1CCN(S(=O)(=O)c2ccccn2)CC1)c1ccccc1 the results were USP17 block 4, USP8 inh 0, USP10 inh -2, USP30 block 16 and USP28 block 4.
For O=C(NCc1ccc2c(c1)OCO2)c1nn(C23CC4CC(CC(C4)C2)C3)cc1[N+](=O)[O-] the results were USP17 block 6, USP8 inh -30, USP10 inh 10, USP30 block 62* and USP28 block 25.
Screening Cc1ccc2oc(-c3cc(NC(=O)c4cccc(-n5cnnc5)n4)ccc3O)nc2c1 returned USP17 block 26, USP8 inh -1 and USP10 inh -1.
Screening O=C(CC1CCCC1)Nc1cc(F)c2nc(N3CCOCC3)ccc2c1 returned USP17 block 21, USP8 inh 71*, USP10 inh -4, USP30 block -35 and USP28 block 5.
Screening O=C(Cn1cnc2sc3c(c2c1=O)CCC3)NCCC1=CCCCC1 returned USP17 block -4, USP8 inh 78*, USP10 inh 8, USP30 block -14 and USP28 block 6.
For CCn1c(CN2CCOCC2)nnc1SCC(=O)c1ccc(OC)cc1 the results were USP17 block 7, USP8 inh 11, USP10 inh 1, USP30 block 6 and USP28 block 9.
Screening COc1ccc2c(C)c(CC(=O)N[C@@H](Cc3c[nH]c4ccc(O)cc34)C(=O)O)c(=O)oc2c1C returned USP17 block 16, USP8 inh 45*, USP10 inh 7, USP30 block -31 and USP28 block 9.
CCN(CC)c1ccc2ccc(C(=O)NC(C)C)cn12 was read as USP17 block -71, USP8 inh -230, USP10 inh -9, USP30 block -123 and USP28 block -51.
For O=C(c1ccccc1)N1CCCC(c2nccnc2-c2ncc[nH]2)C1 (stereo not drawn) the results were USP17 block -19, USP8 inh -1, USP10 inh -4, USP30 block -63 and USP28 block -14.
Screening COc1cccc(-c2cccc(C3CCCNC3)n2)c1 (stereo not drawn) returned USP17 block -1, USP8 inh -23, USP10 inh 2, USP30 block 0 and USP28 block 11.
`COc1ccc(NC(=O)CSc2nnc(Cc3cccc4ccccc34)n2C)cc1` gave USP17 block 2, USP8 inh -26, USP10 inh 2, USP30 block 7 and USP28 block 60*.
For CCOc1ccc2[nH]c(=O)c(CN(C(=O)c3cccs3)C3CCCC3)cc2c1 the results were USP17 block 66*, USP8 inh 5, USP10 inh 6, USP30 block 7 and USP28 block -8.
O=C(N1CCOCC1)N1C2CCC(O)(CC2)C1CN1CCOCC1 (stereo not drawn) was read as USP8 inh 0, USP10 inh 0, USP30 block -2 and USP28 block -5.
Screening COc1ccc(C(=O)Nc2ccc3c(c2)N(C(=O)c2cccnc2)CCC3)cc1 returned USP17 block -29, USP8 inh -2, USP10 inh -2, USP30 block -115 and USP28 block -31.
COC(=O)c1cc2c(ccn2C)n1Cc1ccccc1OC was read as USP17 block 19, USP8 inh 70*, USP10 inh -5, USP30 block -207 and USP28 block -27.
`CSc1cccc(NC(=O)COc2cccc3ccccc23)c1` gave USP17 block 41*, USP8 inh 43*, USP10 inh 26, USP30 block 78* and USP28 block 35*.
For CC(C)c1nc2sc3c(SCC(=O)N(c4ccccc4)c4ccccc4)ncnc3c2c2c1COC(C)(C)C2 the results were USP17 block 14, USP8 inh 0, USP10 inh -2, USP30 block 32* and USP28 block 7.
Screening CCC(=O)Nc1nc2cc(NC(=O)Nc3ccccc3Cl)ccc2s1 returned USP17 block 0, USP8 inh 33*, USP10 inh 24, USP30 block 14 and USP28 block 3.
For Cc1ccc(C)c(NC(=O)COc2ccc(C)nc2[N+](=O)[O-])c1 the results were USP17 block -1, USP8 inh -110, USP10 inh -1, USP30 block 1 and USP28 block -6.
Cc1c(Cl)cccc1NS(=O)(=O)c1ccc2[nH]cc(C(=O)N3CCCCCC3)c(=O)c2c1 was read as USP17 block -14, USP8 inh -77, USP10 inh 4, USP30 block -82 and USP28 block 3.
`O=C(Cn1c(=O)n(Cc2ccco2)c(=O)c2ccc(C(=O)NC3CCCC3)cc21)NCc1ccco1` gave USP17 block 55*, USP8 inh 45*, USP10 inh 20, USP30 block -15 and USP28 block 28.
O=C(NCc1ccc(Cl)cc1)[C@@H]1Cc2nc[nH]c2CN1Cc1ccc(Cl)cc1 was read as USP17 block 4, USP8 inh 50*, USP10 inh -5, USP30 block -18 and USP28 block -6.
